Assay outcomes: PubChem, National Center for Advancing Translational Sciences (NCATS)
HT1080 IDH1KD tx: kills HT-1080 cells with IDH1 knockdown; HT-1080 IDH1 knockdown viability, ATP luminescence, 48 h; Potency, µM (titrated, usually from 46.1 µM), for inactives: at the top dose activity, negative = toxicity, hits mostly cytotoxic; 360,000 tested, 2% active; AID 686971;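 also: potency is read from the fitted curve at half-maximal effect; 0% = DMSO wells and -100% = cell-free medium wells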
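Viability of IDH1-knockdown HT-1080 fibrosarcoma cells was assessed by CellTiter-Glo after 48 h at 37 °C with titrated compound; concentration-effect curves were classified by fit quality and response size.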
TDP1 cell noCPT: qHTS for Inhibitors of human tyrosyl-DNA phosphodiesterase 1 (TDP1): qHTS in cells in absence of CPT | DT40 Tdp1-/- hTDP1 cells, no CPT, ATP luminescence, 48 h | Potency, µM (highest dose often 46.2 µM), for the others: at the highest dose activity change, negative = growth inhibition, usual class: inhibitors | 420,000 tested, 15% active | AID 686978, 2013; also: potency is read from the fitted curve at half-maximal effect; nearly all actives have a fitted effect of over 55% in size
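Camptothecin absent (DMSO only). Human TDP1-complemented DT40 knockout cells, 400 cells/well, 37 °C for minimum 48 hr; ATP measured via CellTiter-Glo, 30 min dark incubation, luminescence.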
DT40 TDP1 CPT: growth inhibition of DT40 Tdp1-/-;hTDP1 cells with camptothecin (screen for TDP1 inhibitors); chicken DT40 Tdp1-/-;hTDP1 cells + 20 nM CPT, ATP luminescence, 48 h; Potency, µM (titrated, usually from 46.2 µM), for inactives: at the top dose activity change, negative = growth inhibition, actives largely listed as inhibitors; 420,000 tested, 12% active; AID 686979; also: potency is read from the fitted curve at half-maximal effect; nearly all actives have a fitted effect of over 55% in size
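Cell growth measured by CellTiter-Glo luminescence after a minimum 48 h, 37 C compound exposure with 20 nM CPT in Tdp1-knockout DT40 cells stably expressing hTDP1, seeded 400/well; qHTS titration format.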
IL1B secr inh: inhibitors of inflammasome signaling (IL-1 beta secretion); THP-1 LPS/ATP IL-1B secretion, AlphaLISA, 16 h; hits give low values; activity change, % at 57.5 µM; 360,000 tested, 4.7% active; AID 743279; in the data active = activity change below about -50%; inconclusive = mostly about -30% to -49%
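THP-1 cells pretreated 1 hr with compounds (up to 57.5 uM final), then stimulated with LPS (250 ng/mL final) plus ATP (1.25 mM final); secreted IL-1B measured by AlphaLISA after 16 hr, decreased signal indicating inhibition.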
HT1080-NT tox: kills 2HG-producing HT-1080-NT fibrosarcoma cells; HT-1080-NT fibrosarcoma viability, CellTiter-Glo ATP luminescence, 48 h; Potency, µM (series often up to 46.1 µM), without a hit: at the highest dose activity, negative = less viability, usual class: cytotoxic; 360,000 tested, 1.6% active;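 also: NT is the 2HG producing partner of a matched IDH1 knockdown line; potency is read from the fitted curve at half-maximal effect; 0% = DMSO-treated cells and -100% = media-only wells without cells; nearly all actives have a fitted effect of over 55% in size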
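Toxicity toward the 2HG-producing NT line was scored as %Activity, normalised to DMSO and no-cell wells, from CellTiter-Glo luminescence after 48 hours' treatment.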
* marks the source's active call; other numbers are inactive results; i = inactive; ? = inconclusive; . = no result given; [ ] = another dose, or the depositor's remark. Most compounds without a hit are left out; they make up all but 19% or so of the library. Unless noted, calls follow the shape of the dose curve; as a rule, active = well fitted curve in the direction sought with a large enough effect; inconclusive = small, poorly fitted or top-dose-only effect, or another doubt; inactive = no such curve, though single readings can be large; an effect the other way counts as inactive or inconclusive. Unless noted, % is scaled to controls: 0 for no effect and ±100 for the full control effect.

SMILES | HT1080 IDH1KD tx | TDP1 cell noCPT | DT40 TDP1 CPT | IL1B secr inh | HT1080-NT tox
O=C(O)Cn1cc(C(=O)c2cccs2)c2ccccc21 | 4.3% | -1.6% | ? | 15.2 | 0.6%
Cc1ccc(NC(=O)CN2CCN(C3CCCCC3)C(=O)C2=O)cc1C | . | -7.1% | ? | . | .
O=C(CCCOc1ccc(Cl)cc1Cl)NCCc1ccccn1 | -4.1% | -29.4% | -15.0% | 27.0 | -7.5%
COc1ccc(C2CC(c3ccccc3Cl)Nc3ncnn32)cc1OC (centres undefined) | 9.3% | ? | -28.3% | -2.9 | -1.1%
C=CCOC(=O)C1=C(C)NC(SCC(=O)Nc2ccc(C)c(Cl)c2)=C(C#N)C1c1ccco1 (centres undefined) | 16.4µM* | 29.1µM* | ? | -3.4 | 18.4µM*
Cc1ccc2nc(COc3cccc(NC(=O)COc4ccc(F)cc4)c3)cc(=O)n2c1 | . | -22.2% | -16.1% | . | .
CCOC(=O)C1CCN(C2=NC(=O)/C(=C/c3ccc(O)cc3)S2)CC1 | 8.2% | 7.31µM* | ? | 27.7 | 20.7%
CSCCC(NC(=O)c1ccccc1Cl)C(=O)NCCOc1ccc(C)cc1 (centres undefined) | -5.2% | -2.7% | -3.9% | -11.2 | -5.1%
CCCc1nn2c(=O)cc(COC(=O)c3ccco3)nc2s1 | . | -17.3% | -7.4% | . | .
CCCc1c(C(=O)OCC)nnc2c(-c3ccccc3)c(C)nn12 | . | -24.1% | ? | . | .
Cc1cccnc1C1=NOC(Cc2ccccc2)C(=O)N1CCOc1ccc(F)cc1 (centres undefined) | 2.6% | 23.1µM* | 16.4µM* | 35.6 | -10.8%
CC(=O)n1cc([C@@H]2C=C(C(=O)NCc3ccccc3)O[C@H](OCc3ccc(CO)cc3)C2)c2ccccc21 | -22.0% | 9.2µM* | 7.31µM* | ? | -23.6%
O=C(N/N=C/c1ccccc1Cl)c1ccc(F)cc1 | 13.9% | -0.7% | 7.3% | -12.7 | 8.1%
O=C(NCc1ccccc1F)Nc1nnc([C@@H]2C[C@H](O)[C@@H](CO)O2)s1 | 3.4% | -1.6% | 1.7% | 11.5 | 9.8%
O=C(Nc1ccc(F)cc1)c1oc2ccccc2c1NC(=O)C1CCCCC1 | . | 29.1µM* | ? | . | .
CCOc1cc(/C=C2\CCC/C(=C\c3cc(Cl)c(O)c(OCC)c3)C2=O)cc(Cl)c1O | 5.8µM* | 6.51µM* | ? | -99.8* | 7.31µM*
O=C(N/N=C\c1ccncc1)c1ccccc1O | -4.9% | -4.2% | 24.3% | 0.0 | -10.3%
COCCOC(=O)C1=C(C)NC(SCC(=O)NC(C)(C)C)=C(C#N)C1c1ccco1 (centres undefined) | -3.3% | 23.1µM* | 25.9µM* | -2.7 | -1.2%
CCC(=O)Nc1cc(C(=O)OC(C(=O)c2ccc(C)c(C)c2)c2ccccc2)ccc1C (centres undefined) | -15.1% | ? | 18.4µM* | -58.5* | -17.7%
O=C(O)c1cccc(NS(=O)(=O)c2ccc(Cl)c(C(=O)Nc3cccc([N+](=O)[O-])c3)c2)c1 | 11.6% | 3.4% | 4.3% | 10.8 | 21.2%
O=C(N/N=C/c1cccnc1)c1cc(-c2ccccc2Cl)nc2ccccc12 | 5.4% | 4.61µM* | ? | i | -4.9%
FC(F)(F)C1=Nc2cccc3cccc(c23)N1 | -1.3% | 4.61µM* | 4.11µM* | -15.8 | -2.3%
O=C(NCCC1CCCCN1S(=O)(=O)c1cccs1)C(=O)NCc1ccccc1 (centres undefined) | -15.6% | 20.6µM* | 14.6µM* | 0.0 | -22.5%
CN(C)CCCN(Cc1ccccc1)C(=S)Nc1ccc(F)c(Cl)c1 | ? | 18.4µM* | -26.8% | ? | ?
CC(C)CC1NC(=O)N(CC(=O)N2CCN(S(=O)(=O)c3ccccc3)CC2)C1=O (centres undefined) | 8.9% | 4.3% | 0.7% | -7.5 | 7.4%
SMILES | HT1080 IDH1KD tx | TDP1 cell noCPT | DT40 TDP1 CPT | IL1B secr inh | HT1080-NT tox
CCc1ccc(/C=C2\SC(=S)N(CCCC(=O)N(CCO)c3ccccc3)C2=O)cc1 | ? | 16.4µM* | ? | -70.3* | ?
O=S(=O)(c1ccc(Oc2ccc(Br)cc2)cc1)N1CCOCC1 | -7.4%[9.24 µM] | 23.1µM* | 16.4µM* | -13.7 | -17.6%
Cc1cccc(S(=O)(=O)N2C[C@@H](O)COC[C@@H]3O[C@H](CC(=O)NCCCN4CCOCC4)CC[C@H]32)c1 | 28.5% | 2.3% | 4.2% | 13.6 | 16.4%
CCCCc1cc2c(=O)c(C(=O)OC)c[nH]c2cc1OCc1ccccc1 | . | 0.7% | -6.6% | . | .
COc1ccc(NC(=O)c2ccc(-c3nn(C)c(=O)c4ccccc34)cc2)cc1 | -17.3% | 2.6% | 3.4% | -0.4 | 0.0%
CCN1C(=O)[C@H]2[C@@H](c3ccc(-c4ccc(OC)cc4)c(OC)c3)N[C@@](CC(C)C)(C(=O)OC)[C@H]2C1=O | -3.2% | ? | ? | -4.7 | 6.8%
CCOc1ccc(Sc2cc(C(=O)NCCc3ccccc3)c3ccccc3n2)cc1 | . | -28.4% | -15.4% | . | .
O=[N+]([O-])C1C(c2ccccc2)C12c1ccccc1-c1ccccc12 (centres undefined) | 6.51µM* | 1.03µM* | 1.03µM* | -67.4* | 5.8µM*
O=C(c1ccc2c(c1)CCN2S(=O)(=O)c1ccc(Cl)cc1)N1CCN(c2ccccc2)CC1 | . | 20.6µM* | 11.6µM* | . | .
Cc1ccc([C@@H]2[C@@H]3C(=O)N(C)C(=O)[C@@H]3[C@@H]3C(=O)Nc4ccccc4C(=O)N23)cc1 | -0.1% | 2.6% | -1.6% | 46.5 | -0.5%
O=C(c1ccccc1)c1coc2c1C(=O)c1ccccc1C2=O | 18.4µM* | ? | ? | -27.7 | 16.4µM*
O=C(CN1CCN(C(=O)c2ccc(OCc3cn4ccccc4n3)cc2)CC1)Nc1cccc(F)c1 | -13.9% | 14.6µM* | 23.1µM* | -18.3 | 7.31µM*
CC(C)c1ccc(CN(C)C(=O)c2ccc(S(=O)(=O)NCc3ccco3)cc2)cc1 | -26.6% | 20.6µM* | 20.6µM* | 16.2 | -15.0%
CC1=NNC(=O)/C1=C\c1cn(-c2ccccc2)nc1-c1ccc(F)cc1 | 5.8µM* | 1.46µM* | 3.66µM* | -100.3* | 10.3µM*
c1ccc(CC2CCN(c3nnnn3-c3ccccc3)CC2)cc1 | -2.2% | -29.7% | -16.2% | -18.2 | -4.9%
COCC1COS(=O)(=O)NC1(C)C (centres undefined) | 8.2% | 3.0% | 0.4% | 2.2 | 5.8%
Cc1cccc(N2CC(=O)N(c3cccc(C)c3)CC2=O)c1 | 1.0% | -15.4% | -5.7% | 23.2 | 17.4%
c1cn(-c2ncnc3ccc(-c4ccoc4)cc23)cn1 | . | 23.1µM* | 18.4µM* | . | .
